Active and inactive are the calls of the source. Unless noted, the rule behind the calls is not given here.
Columns and labels:
[1] = system: Wnt5a (protein binding on small-molecule microarray); assay: Wnt5a binders on small-molecule microarray, primary screen, biophysical, 635/667 nm fluorescence (AID 1142); settings: 635 nm fluorescence, higher = more signal;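 note: fluorescence read at 667 nm with signal to noise per printed feature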
[2] = cell viability in Huh7 cells, primary screen, cytotoxicity control for HCV replication inhibitor project, CellTiter-Glo luminescence, basal, 48 h (AID 1143); settings: Huh7 HCV replicon, higher = more signal, called active from +8 up or from −8 down;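 note: Huh7 hepatoma cells carrying a hepatitis C replication reporter with no stimulus; test concentration not given here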
[3] = P. aeruginosa biofilm formation inhibitors, primary screen, PAO1 strain, BacTiter-Glo luminescence, LB-PBS (AID 1144); settings: 12 h, higher = more signal
[4] = CREB reporter modulators without forskolin, primary screen, cell-based, PC12, CRE-LacZ reporter, unstimulated (AID 1145); settings: no forskolin, luminescence, 4.5 h, higher = more signal, called active from +8 up or from −8 down
[5] = CREB reporter modulators under forskolin, primary screen, cell-based, PC12, CRE-LacZ reporter, forskolin-stimulated (AID 1146); settings: luminescence, 4.5 h, higher = more signal, called active from +8 up or from −8 down;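 note: PC12 cells with 6xCRE LacZ reporter stimulated by forskolin 10 µM; beta-galactosidase reporter signal reflecting CREB driven transcription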
[6] = target: Streptavidin (Streptomyces avidinii) (UniProt P22629); assay: streptavidin binders on small-molecule microarray, primary screen, artefact control for SMM compound annotation, biophysical, 635/667 nm fluorescence (AID 1147); settings: streptavidin binding, higher = more signal;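 note: signal reflects streptavidin binding to arrayed compounds as a control protein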
Streptavidin (Streptomyces avidinii), sequence (P22629 whole entry, looked up): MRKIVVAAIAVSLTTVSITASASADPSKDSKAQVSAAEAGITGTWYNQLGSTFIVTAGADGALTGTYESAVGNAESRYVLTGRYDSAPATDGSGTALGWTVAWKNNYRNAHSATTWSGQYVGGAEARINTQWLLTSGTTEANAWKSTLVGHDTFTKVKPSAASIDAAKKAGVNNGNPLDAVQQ

[7] = small-molecule binders of probe aInhba, primary screen, biochemical, small-molecule microarray, 635/667 nm fluorescence (AID 1148); settings: higher = more signal;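 note: score merges 667nm spot fluorescence with signal-to-noise for antibody binding to printed compounds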
[8] = target: Torsin-1A (Homo sapiens) (UniProt O14656); assay: torsin A binders from cell lysate, primary screen, small-molecule microarray, wild-type, 635/667 nm (AID 1149); settings: COS7 hTOR1A-WT lysate, 635 nm fluorescence, higher = more signal
Torsin-1A (Homo sapiens), sequence (O14656 whole entry, looked up): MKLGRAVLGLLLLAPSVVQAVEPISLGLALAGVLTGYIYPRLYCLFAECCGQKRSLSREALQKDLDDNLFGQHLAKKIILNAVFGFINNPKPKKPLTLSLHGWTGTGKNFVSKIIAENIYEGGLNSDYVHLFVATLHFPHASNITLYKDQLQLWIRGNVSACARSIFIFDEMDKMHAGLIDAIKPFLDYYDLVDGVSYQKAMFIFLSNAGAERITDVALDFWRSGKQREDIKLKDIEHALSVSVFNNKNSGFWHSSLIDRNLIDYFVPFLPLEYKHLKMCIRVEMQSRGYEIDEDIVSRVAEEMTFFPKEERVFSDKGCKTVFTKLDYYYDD

[9] = target: Torsin-1A (Homo sapiens) (UniProt O14656); assay: small-molecule binders of mutant TOR1A in lysate, primary screen, cell lysate, small-molecule microarray, COS7 lysate, 635/667 nm fluorescence (AID 1150); settings: COS7 hTOR1A mutant lysate, 635 nm fluorescence, higher = more signal;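 note: score pools 667 nm emission and signal to noise measuring lysate protein binding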
[10] = system: Sonic hedgehog protein (Shh); assay: small-molecule binders of Shh protein, primary screen, biochemical, small-molecule microarray, 635/667 nm fluorescence (AID 1151); settings: small-molecule microarray binding, 635 nm fluorescence; higher = more signal;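 note: Shh protein binding to compounds spotted on small-molecule microarray slides; score combines spot fluorescence intensity with signal-to-noise across triplicate slides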
[11] = E. coli DRC41 culture turbidity changes, primary screen, E. coli filamentation inducer project, strain DRC41, OD650, 48 h (AID 1152);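 note: E. coli MC1000 strain DRC41 lacking acrAB efflux pump and sulA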; settings: E. coli DRC41 (acrAB sulA), higher = more signal, called active from +8 up or from −8 down
[12] = small-molecule binders of probe aLefty1, primary screen, biochemical, small-molecule microarray, 635/667 nm fluorescence (AID 1153); settings: higher = more signal;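 note: score merges spot fluorescence with signal-to-noise ratio from the scanned slide images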
[13] = PSAC antagonists in infected red cells, primary screen, cell-based, P. falciparum Indochina, OD700, 1 h (AID 1154); settings: P. falciparum Indochina infected RBC osmotic lysis, higher = more signal, called active from +8 up or from −8 down
[14] = PSAC antagonists in infected red cells, primary screen, cell-based, P. falciparum Indochina, OD700, 2 h (AID 1155);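 note: lysis reports solute entry through the parasite surface anion channel PSAC; channel blockers reduce lysis of infected cells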; settings: P. falciparum Indochina infected erythrocytes, osmotic lysis OD700; higher = more signal, called active from +8 up or from −8 down
[15] = osmotic lysis modulators in infected erythrocytes, primary screen, PSAC antagonist project, cell-based, P. falciparum Indochina, OD700, 3 h (AID 1156); settings: higher = more signal, called active from +8 up or from −8 down
[16] = PSAC antagonists in infected red cells, primary screen, cell-based, P. falciparum Indochina, OD700, 18 h (AID 1157); settings: P. falciparum Indochina infected erythrocytes, osmotic lysis OD700, 18 h; higher = more signal, called active from +8 up or from −8 down
[17] = modulators of S6 phosphorylation in cells, primary screen, cell-based, A549, cytoblot, luminescence, serum-stimulated (AID 1158); settings: A549 phospho-S6 cytoblot, 5 h, higher = more signal;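 note: serum-stimulated A549 lung adenocarcinoma cells; signal is phosphorylated S6 detected by cytoblot immunostaining with HRP secondary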
[18] = target: NADPH oxidase 2 (Homo sapiens) (UniProt P04839); assay: NOX2-dependent H2O2 signal modulators, primary screen, NOX inhibitor project, cell-based, HEK293-NOX2, PMA-stimulated, Amplex Red fluorescence (AID 1159); settings: 45 min, higher = more signal, called active from +8 up or from −8 down; note: test concentration not given here
NADPH oxidase 2 (Homo sapiens), sequence (P04839 whole entry, looked up): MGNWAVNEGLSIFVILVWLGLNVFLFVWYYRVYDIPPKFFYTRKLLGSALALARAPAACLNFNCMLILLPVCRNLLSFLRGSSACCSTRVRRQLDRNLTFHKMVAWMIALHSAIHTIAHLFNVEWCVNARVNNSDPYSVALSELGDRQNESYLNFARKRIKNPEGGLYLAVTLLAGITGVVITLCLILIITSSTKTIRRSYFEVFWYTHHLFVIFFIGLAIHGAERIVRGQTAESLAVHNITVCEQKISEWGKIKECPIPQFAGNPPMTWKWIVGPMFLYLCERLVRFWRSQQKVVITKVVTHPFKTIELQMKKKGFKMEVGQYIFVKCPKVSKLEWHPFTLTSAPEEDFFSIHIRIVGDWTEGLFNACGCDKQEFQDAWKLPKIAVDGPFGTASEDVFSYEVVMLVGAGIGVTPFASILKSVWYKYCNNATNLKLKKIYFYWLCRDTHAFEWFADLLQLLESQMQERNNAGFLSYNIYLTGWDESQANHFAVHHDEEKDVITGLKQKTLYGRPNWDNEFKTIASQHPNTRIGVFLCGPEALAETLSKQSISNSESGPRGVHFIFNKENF

[19] = target: NADPH oxidase 4 (Homo sapiens) (UniProt Q9NPH5); assay: NOX4-dependent H2O2 signal modulators, primary screen, NOX inhibitor project, cell-based, HEK293-NOX4, tetracycline-induced, Amplex Red fluorescence (AID 1160); settings: 45 min, higher = more signal, called active from +8 up or from −8 down
NADPH oxidase 4 (Homo sapiens), sequence (Q9NPH5 whole entry, looked up): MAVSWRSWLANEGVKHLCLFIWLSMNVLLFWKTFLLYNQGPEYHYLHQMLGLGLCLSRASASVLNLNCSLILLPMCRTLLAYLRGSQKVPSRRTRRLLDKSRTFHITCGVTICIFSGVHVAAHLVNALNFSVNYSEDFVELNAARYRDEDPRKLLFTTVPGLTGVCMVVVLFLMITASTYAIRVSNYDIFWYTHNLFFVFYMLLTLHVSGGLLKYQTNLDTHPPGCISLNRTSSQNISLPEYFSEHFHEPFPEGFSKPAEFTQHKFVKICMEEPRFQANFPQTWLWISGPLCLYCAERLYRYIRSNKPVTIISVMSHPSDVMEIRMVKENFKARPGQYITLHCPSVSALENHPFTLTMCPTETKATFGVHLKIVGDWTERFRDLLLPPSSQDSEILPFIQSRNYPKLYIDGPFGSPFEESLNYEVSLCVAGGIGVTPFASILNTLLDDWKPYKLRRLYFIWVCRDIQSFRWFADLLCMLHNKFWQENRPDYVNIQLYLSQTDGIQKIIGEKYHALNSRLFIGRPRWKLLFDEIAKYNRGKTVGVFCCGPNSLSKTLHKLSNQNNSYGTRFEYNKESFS

[20] = target: NADPH oxidase 5 (Homo sapiens) (UniProt Q96PH1); assay: NOX5-dependent H2O2 signal modulators, primary screen, NOX inhibitor project, cell-based, HEK293-NOX5, Amplex Red fluorescence (AID 1161); settings: HEK293-NOX5, ionomycin, 45 min, higher = more signal
NADPH oxidase 5 (Homo sapiens), sequence (Q96PH1 whole entry, looked up): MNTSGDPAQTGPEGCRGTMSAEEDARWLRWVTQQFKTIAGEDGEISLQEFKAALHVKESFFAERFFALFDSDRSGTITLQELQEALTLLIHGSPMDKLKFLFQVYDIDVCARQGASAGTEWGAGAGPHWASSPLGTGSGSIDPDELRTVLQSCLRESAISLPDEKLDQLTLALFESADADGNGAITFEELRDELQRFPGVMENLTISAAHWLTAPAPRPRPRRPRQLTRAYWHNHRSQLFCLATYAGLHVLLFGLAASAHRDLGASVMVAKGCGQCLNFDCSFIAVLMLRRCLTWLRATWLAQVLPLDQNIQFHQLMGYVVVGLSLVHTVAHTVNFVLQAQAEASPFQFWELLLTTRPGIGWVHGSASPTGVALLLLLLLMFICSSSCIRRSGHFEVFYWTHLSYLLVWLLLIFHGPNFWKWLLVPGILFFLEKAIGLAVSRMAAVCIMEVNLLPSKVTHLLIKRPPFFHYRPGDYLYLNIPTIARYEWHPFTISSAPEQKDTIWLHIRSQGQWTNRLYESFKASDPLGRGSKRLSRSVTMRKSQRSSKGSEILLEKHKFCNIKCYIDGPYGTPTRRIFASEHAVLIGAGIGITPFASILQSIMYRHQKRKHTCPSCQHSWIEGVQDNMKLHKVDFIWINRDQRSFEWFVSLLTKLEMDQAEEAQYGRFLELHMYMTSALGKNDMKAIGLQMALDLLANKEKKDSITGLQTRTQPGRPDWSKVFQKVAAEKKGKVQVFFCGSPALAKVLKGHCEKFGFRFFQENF

Compound	composite z-score [1]	z-score [2]	z-score [3]	z-score [4]	z-score [5]	composite z-score [6]	composite z-score [7]	composite z-score [8]	composite z-score [9]	composite z-score [10]	z-score [11]	composite z-score [12]	z-score [13]	z-score [14]	z-score [15]	z-score [16]	z-score [17]	z-score [18]	z-score [19]	z-score [20]
NC(=O)N1C(=O)C2C(C1=O)C1C=C(CCCO)C2C(C2CC2)N1Cc1sc2ccccc2c1Cl (stereo not given)	0.588	-0.205 (inactive)	0.0825 (inactive)	0.261 (inactive)	-0.654 (inactive)	0.526	-0.0371	0.842	0.82	0.726	0.4 (inactive)	0.105	13.4 (active)	2.12 (inactive)	0.394 (inactive)	1.07 (inactive)	0.125	2.74 (inactive)	0.923 (inactive)	-0.549
COC(=O)[C@@]1(Cc2ccc(F)cc2)[C@H]2c3cc(C(=O)N(C)C)n(CCc4ccc(O)c(O)c4)c3C[C@H]2CN1C(=O)c1ccccc1	0.643	0.395 (inactive)	-0.0598 (inactive)	0.387 (inactive)	1.4 (inactive)	0.365	0.528	0.411	0.92	-1.67	-0.81 (inactive)	0.162	0.183 (inactive)	0.194 (inactive)	0.248 (inactive)	0.494 (inactive)	0.407	-0.168 (inactive)	-1.31 (inactive)	-0.966
COCCOC(=O)N1C(=O)[C@@]2(c3cc(C#CCNC(N)=O)ccc31)[C@H](C(=O)Nc1nc3ccccc3s1)[C@H]1C(=O)O[C@H](c3ccccc3)[C@H](c3ccccc3)N1[C@@H]2c1ccccc1OCCO	0.553	-2.11 (inactive)	-0.264 (inactive)	-0.465 (inactive)	-0.154 (inactive)	0.158	0.152	0.508	0.0351	1.82	1.14 (inactive)	0.646	2.15 (inactive)	0.215 (inactive)	0.483 (inactive)	-1.08 (inactive)	2.18	1.41 (inactive)	0.695 (inactive)	0.934
CN1C(=O)[C@@H]2[C@@H](CC(COc3ccccc3)=C3[C@@H](CCc4ccccc4)OB(O)C[C@@H]32)C1=O	0.0305	-0.706 (inactive)	0.32 (inactive)	1.76 (inactive)	0.89 (inactive)	-0.156	-0.128	0.179	0.0191	0.394	-0.759 (inactive)	-0.191	4.5 (inactive)	0.626 (inactive)	-0.488 (inactive)	0.133 (inactive)	-0.202	0.693 (inactive)	0.41 (inactive)	0.82
COc1ccc(C(=O)Nc2cccc(CN3C(=O)[C@@]4(O[C@@H](CC(=O)N5CCC[C@H]5CO)[C@H]([Si](C)(C)c5ccc(OC)cc5)[C@H]4C)c4ccccc43)c2)cc1	0.107	-4.18 (inactive)	-0.601 (inactive)	1.69 (inactive)	-1.55 (inactive)	0.621	-0.0454	0.313	1.15	1.26	-0.184 (inactive)	-0.06	4.51 (inactive)	1.32 (inactive)	0.691 (inactive)	0.696 (inactive)	1.31	1.24 (inactive)	0.982 (inactive)	4.72
CCCN1C(=O)[C@]2(CCC(=O)OC(C)(C)C)N=C(c3ccc(OCCCO)cc3)O[C@@H]2c2ccccc21	0.456	-4.35 (inactive)	-0.543 (inactive)	0.512 (inactive)	-1.44 (inactive)	-0.374	0.173	1.51	0.111	1.7	0.239 (inactive)	0.26	34.1 (active)	36.8 (active)	2.57 (inactive)	8.76 (active)	-0.0347	-3.07 (inactive)	-0.483 (inactive)	-1.51
COC(=O)[C@@]1(Cc2ccccc2)[C@H]2c3cc(C(=O)N(C)C)n(Cc4ccc(C(F)(F)F)nc4)c3C[C@H]2CN1C(=O)c1ccccc1	0.598	-1.94 (inactive)	-0.0691 (inactive)	-0.189 (inactive)	0.484 (inactive)	2.08	0.433	0.167	0.511	-0.561	-1.64 (inactive)	1.1	1.5 (inactive)	0.234 (inactive)	1.3 (inactive)	0.715 (inactive)	0.184	0.0745 (inactive)	-1.31 (inactive)	-3.12

From PubChem BioAssay
